The values that follow come from PubChem BioAssay (Tox21).

Inconclusive results are not listed. Calls of active or inactive are those of the source. Unless noted, calls come from the whole dose curve; as a rule, active = well fitted curve in the direction sought with a large enough effect in the repeat runs; inconclusive = weak or mixed curves; inactive = no such curve, though single readings can be large; an effect the other way counts as inactive or inconclusive.

Assay [1] is described as follows: qHTS assay to identify small molecule antagonists of the thyroid receptor (TR) signaling pathway - cell viability counter screen (AID 743064). Note: nearly all actives have a fitted effect of over 50% in size. The procedure, abridged: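 GH3.TRE-Luc rat pituitary cells carrying a TRE-luciferase reporter were treated with compound plus 1 nM T3 (final) for 23.5 h at 37 °C. Viability was then read in the same wells by CellTiter-Fluor fluorescence after a further 30 min.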

A short description of assay [2]: qHTS assay to identify small molecule antagonists of the thyroid receptor (TR) signaling pathway (AID 743065). Note: series mostly up to about 70 µM; nearly all actives have a fitted effect of over 55% in size. In a few lines:
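Antagonism measured as loss of luciferase signal in GH3 cells stably carrying a TRE-luciferase reporter, co-treated with compound and T3 (1 nM final) for 23.5 h at 37 C. Viability was read in the same well by CellTiter-Fluor.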
(Quantitative high-throughput screening tests each substance at several concentrations.)

Assay [3] deals with thyroid hormone receptor (rat, GH3 cells). Briefly: qHTS assay to identify small molecule agonists of the thyroid receptor (TR) signaling pathway (AID 743066; calls by dose curve).
The nature of assay [4]: qHTS assay to identify small molecule antagonists of the estrogen receptor alpha (ER-alpha) signaling pathway - cell viability counter screen (AID 743074; calls by dose curve; note: nearly all actives have a fitted effect of over 45% in size).
The nature of assay [5]: qHTS assay to identify small molecule antagonists of the estrogen receptor alpha (ER-alpha) signaling pathway using the BG1 cell line - cell viability counter screen (AID 743081).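 Note: compound given together with 17beta-estradiol as the ER stimulus; series mostly up to about 70 µM; nearly all actives have a fitted effect of over 45% in size.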
Another assay has as its target Aromatase (Homo sapiens) (UniProt P11511). Nature of the assay: qHTS assay to identify aromatase inhibitors (AID 743083). Note: series mostly up to about 70 µM; nearly all actives have a fitted effect of over 55% in size.
Assay [6] is described as follows: qHTS assay to identify aromatase inhibitors - cell viability counter screen (AID 743084).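 Note: cells stimulated with testosterone during compound exposure; nearly all actives have a fitted effect of over 55% in size.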
For assay [7], the target named is Aryl hydrocarbon receptor (Homo sapiens) (UniProt P35869). Nature of the assay: qHTS assay to identify small molecule that activate the aryl hydrocarbon receptor (AhR) signaling pathway (AID 743085).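 Note: HG2L7.5c1 human HepG2 liver cells with stably integrated DRE-driven firefly reporter; series mostly up to about 70 µM; nearly all actives have a fitted effect of over 15% in size.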 In a few lines:
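HepG2 cells (HG2L7.5c1) stably carrying a firefly luciferase reporter driven by 20 dioxin responsive elements were exposed to compound for 24 h at 37C after a 5 h settling period; luminescence rise (ONE-Glo) indicated activation.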

Assay [8] is described as follows: qHTS assay to identify small molecule that activate the aryl hydrocarbon receptor (AhR) signaling pathway - cell viability counter screen (AID 743086).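 Note: HepG2 liver cells carrying the AhR DRE luciferase reporter; series mostly up to about 70 µM; nearly all actives have a fitted effect of over 45% in size.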 In a few lines:
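Cytotoxicity counter screen: CellTiter-Fluor signal (30 min, 37 C) in 4000 HepG2 cells/well carrying the DRE-luciferase reporter, following 24 h compound exposure at 37 C.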

Assay [9] in a line: qHTS assay to identify small molecule antagonists of the peroxisome proliferator-activated receptor gamma (PPARg) signaling pathway - cell viability counter screen (AID 743194). Note: nearly all actives have a fitted effect of over 55% in size. In a few lines:
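Viability was measured as CellTiter-Glo luminescence in GeneBLAzer PPARg UAS-bla HEK293H cells. These cells had been exposed 17 h at 37 C to compounds together with rosiglitazone at 50 nM final, with the beta-lactamase readout taken in the same wells.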

Assay [10] can be described thus: qHTS assay for small molecule agonists of the antioxidant response element (ARE) signaling pathway (AID 743202; active = well fitted activation curve with a large enough effect in the signal ratio in the repeat runs, not every such curve was filed as active; the % refers to the signal ratio). In a few lines:
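Beta-lactamase reporter activity, read as fluorescence intensity, reflects ARE/Nrf2 pathway induction in HepG2 cells after 16 h compound exposure at 37 C; substrate loading was 2 h at room temperature.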

Assay [11] can be described thus: qHTS assay for small molecule agonists of the antioxidant response element (ARE) signaling pathway - cell viability counter screen (AID 743203; calls by dose curve; note: nearly all actives have a fitted effect of over 55% in size). The procedure, abridged:
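Cytotoxicity was tested in parallel with the ARE reporter screen. ARE-bla HepG2 cells were exposed to compounds for 16 hrs, and viability was taken from CellTiter-Glo luminescence.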

The nature of assay [12]: qHTS assay for small molecule activators of the heat shock response signaling pathway - cell viability counter screen (AID 743209). Note: nearly all actives have a fitted effect of over 50% in size. The procedure, abridged: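 Cytotoxicity counter screen run in parallel with the HSE beta-lactamase reporter, using the same wells. HeLa HSE-bla cells received compound for 5 h at 37 C; ATP-based CellTiter-Glo luminescence was measured after 30 min at room temperature.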

The target in assay [13] is Estrogen receptor (Homo sapiens) (UniProt P03372). Nature of the assay: qHTS assay to identify small molecule agonists of the estrogen receptor alpha (ER-alpha) signaling pathway (AID 743075; calls by dose curve).
For assay [14] the target is unchanged. Briefly: qHTS assay to identify small molecule agonists of the estrogen receptor alpha (ER-alpha) signaling pathway using the BG1 cell line (AID 743079). Note: nearly all actives have a fitted effect of over 20% in size. Note: potency is the fitted concentration of half-maximal effect.
For assay [15], the target named is Peroxisome proliferator-activated receptor gamma (Homo sapiens) (UniProt P37231). Briefly: qHTS assay to identify small molecule agonists of the peroxisome proliferator-activated receptor gamma (PPARg) signaling pathway (AID 743094; active = well fitted activation curve with a large enough effect in the signal ratio in the repeat runs, not every such curve was filed as active; the % refers to the signal ratio). The procedure, abridged:
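Cells from the PPARg UAS-bla HEK293H line are plated and incubated 5 h at 37C. Compounds in DMSO are pinned in and left 17 h at 37C. LiveBLAzer B/G substrate is then added for 1 h at room temperature before fluorescence is measured.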

Assay [16] shares this target. Nature of the assay: qHTS assay to identify small molecule antagonists of the peroxisome proliferator-activated receptor gamma (PPARg) signaling pathway (AID 743191; calls by dose curve; note: series mostly up to about 63 µM; nearly all actives have a fitted effect of over 30% in size). In a few lines:
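Beta-lactamase reporter under UAS control in HEK293H PPARg-bla cells; compound treatment 17 h at 37C. Read-out: fluorescence intensity after 1 h room-temperature incubation with LiveBLAzer B/G FRET substrate.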

Assay [17] addresses Estrogen receptor (Homo sapiens) (UniProt P03372). Nature of the assay: qHTS assay to identify small molecule antagonists of the estrogen receptor alpha (ER-alpha) signaling pathway (AID 743069; active = well fitted curve in the direction sought with a large enough effect in the signal ratio in the repeat runs, not every such curve was filed as active; the % refers to the signal ratio). In a few lines:
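Fluorescence intensity from a beta-lactamase FRET substrate served as the read-out. Cells: HEK293 with stably integrated ER-alpha-UAS-bla reporter. Agonist 17beta-estradiol was co-added with compounds; incubation 18 hr at 37C, substrate 2 hr at room temperature.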

The nature of assay [18]: qHTS assay to identify small molecule antagonists of the estrogen receptor alpha (ER-alpha) signaling pathway using the BG1 cell line (AID 743080; calls by dose curve;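 note: BG1 cells stimulated with 17beta-estradiol alongside compound; series mostly up to about 70 µM; nearly all actives have a fitted effect of over 25% in size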). The procedure, abridged:
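Luminescence from a 4×ERE-luciferase reporter in BG1-Luc-4E2 cells served as read-out. Cells, pre-cultured 5 days in stripped-serum phenol-red-free medium, were exposed to compound with 17beta-estradiol co-stimulation for 21.5 h at 37 C.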

A short description of assay [19]: qHTS assay for small molecule activators of the heat shock response signaling pathway (AID 743210; active = well fitted activation curve with a large enough effect in the signal ratio in the repeat runs, with a control signal flat, not every such curve was filed as active; the % refers to the signal ratio;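 note: HeLa cells with beta-lactamase reporter driven by heat shock elements; series mostly up to about 63 µM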). The procedure, abridged: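 Fluorescence from a cleaved B/G FRET substrate (2.5 h, room temp) reports HSE-driven beta-lactamase in HeLa cells treated 5 h at 37 C with DMSO-dissolved compounds.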

Sequence of Peroxisome proliferator-activated receptor gamma (Homo sapiens) (P37231 whole entry, looked up): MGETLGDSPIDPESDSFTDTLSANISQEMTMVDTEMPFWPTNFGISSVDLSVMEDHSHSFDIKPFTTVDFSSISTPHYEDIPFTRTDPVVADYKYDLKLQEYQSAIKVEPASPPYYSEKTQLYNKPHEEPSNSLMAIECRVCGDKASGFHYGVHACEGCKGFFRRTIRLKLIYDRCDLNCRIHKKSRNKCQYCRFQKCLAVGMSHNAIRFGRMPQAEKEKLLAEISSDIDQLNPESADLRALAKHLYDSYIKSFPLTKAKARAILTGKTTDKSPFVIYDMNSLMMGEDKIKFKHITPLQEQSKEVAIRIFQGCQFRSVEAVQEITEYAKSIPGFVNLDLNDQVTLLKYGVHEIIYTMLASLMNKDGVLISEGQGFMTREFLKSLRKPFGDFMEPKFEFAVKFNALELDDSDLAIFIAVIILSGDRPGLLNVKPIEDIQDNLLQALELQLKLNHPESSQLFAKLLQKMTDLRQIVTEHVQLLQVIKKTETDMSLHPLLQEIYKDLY
Sequence of Aromatase (Homo sapiens) (P11511 whole entry, looked up): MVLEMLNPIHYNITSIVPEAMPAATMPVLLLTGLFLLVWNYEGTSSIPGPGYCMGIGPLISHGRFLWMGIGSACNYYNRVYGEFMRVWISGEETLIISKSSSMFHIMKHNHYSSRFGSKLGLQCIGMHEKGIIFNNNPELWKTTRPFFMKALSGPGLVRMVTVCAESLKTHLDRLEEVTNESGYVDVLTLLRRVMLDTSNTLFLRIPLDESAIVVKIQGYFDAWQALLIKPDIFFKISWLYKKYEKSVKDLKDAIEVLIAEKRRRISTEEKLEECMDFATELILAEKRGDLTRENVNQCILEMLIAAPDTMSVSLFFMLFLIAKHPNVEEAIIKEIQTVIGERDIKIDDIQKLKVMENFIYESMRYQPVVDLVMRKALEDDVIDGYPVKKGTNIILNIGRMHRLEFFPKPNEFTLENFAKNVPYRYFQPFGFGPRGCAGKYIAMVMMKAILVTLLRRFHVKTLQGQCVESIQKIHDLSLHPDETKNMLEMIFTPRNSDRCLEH
Sequence of Estrogen receptor (Homo sapiens) (P03372 whole entry, looked up): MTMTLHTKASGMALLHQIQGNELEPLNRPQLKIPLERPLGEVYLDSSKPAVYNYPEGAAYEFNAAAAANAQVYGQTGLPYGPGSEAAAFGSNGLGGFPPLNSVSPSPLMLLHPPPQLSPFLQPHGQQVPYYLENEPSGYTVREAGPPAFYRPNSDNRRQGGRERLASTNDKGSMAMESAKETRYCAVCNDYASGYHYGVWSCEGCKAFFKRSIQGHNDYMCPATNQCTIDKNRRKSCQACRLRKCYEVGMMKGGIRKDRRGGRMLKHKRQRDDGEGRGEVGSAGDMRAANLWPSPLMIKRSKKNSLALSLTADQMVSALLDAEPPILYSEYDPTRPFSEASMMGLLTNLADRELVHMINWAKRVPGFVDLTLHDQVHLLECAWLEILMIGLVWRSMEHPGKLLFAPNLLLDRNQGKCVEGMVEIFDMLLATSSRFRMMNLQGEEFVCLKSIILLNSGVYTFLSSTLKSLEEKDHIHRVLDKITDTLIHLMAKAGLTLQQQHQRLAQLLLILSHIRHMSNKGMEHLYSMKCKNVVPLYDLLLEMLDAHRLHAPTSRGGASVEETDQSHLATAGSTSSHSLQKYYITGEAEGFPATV
Sequence of Aryl hydrocarbon receptor (Homo sapiens) (P35869 whole entry, looked up): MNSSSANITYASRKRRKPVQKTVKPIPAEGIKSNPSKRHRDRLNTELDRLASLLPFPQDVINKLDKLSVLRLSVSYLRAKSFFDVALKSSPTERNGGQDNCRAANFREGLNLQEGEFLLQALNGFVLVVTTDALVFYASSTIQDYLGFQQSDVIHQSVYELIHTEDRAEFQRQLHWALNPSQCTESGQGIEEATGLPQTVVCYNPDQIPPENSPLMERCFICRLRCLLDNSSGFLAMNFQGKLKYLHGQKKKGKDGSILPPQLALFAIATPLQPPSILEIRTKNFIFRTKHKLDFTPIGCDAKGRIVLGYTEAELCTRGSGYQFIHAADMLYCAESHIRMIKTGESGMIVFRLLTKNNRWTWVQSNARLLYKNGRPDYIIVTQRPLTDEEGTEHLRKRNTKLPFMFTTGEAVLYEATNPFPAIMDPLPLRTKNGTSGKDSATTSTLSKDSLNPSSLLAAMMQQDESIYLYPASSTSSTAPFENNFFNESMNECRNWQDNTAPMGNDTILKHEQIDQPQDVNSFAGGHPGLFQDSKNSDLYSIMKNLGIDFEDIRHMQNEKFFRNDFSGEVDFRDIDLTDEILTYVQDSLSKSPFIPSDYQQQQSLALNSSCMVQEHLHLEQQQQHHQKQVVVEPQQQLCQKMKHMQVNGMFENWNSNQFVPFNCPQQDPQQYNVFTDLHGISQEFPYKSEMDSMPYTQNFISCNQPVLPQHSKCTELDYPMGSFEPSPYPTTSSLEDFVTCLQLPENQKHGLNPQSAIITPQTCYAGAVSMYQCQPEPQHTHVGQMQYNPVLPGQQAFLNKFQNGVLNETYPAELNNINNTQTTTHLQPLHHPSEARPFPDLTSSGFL

With `COS(=O)(=O)O`, the Potency entry in assay [1], in assay [2], in assay [5], in assay [6], in assay [7] and in assay [8] was “inactive” each time. Besides, the Potency result in assay [10] and in [12] was “inactive” each time. Further, the outcome (in assay [3]; in assay [4]; in the assay with Aromatase (Homo sapiens); in assay [9]; in [11]) was inactive.
Regarding `OCCN1CCOCC1`, the Potency entry in assay [1], in assay [2], in assay [13], in [14], in [5] and in assay [6] was “inactive” throughout. In addition, the Potency entry in assay [7], in assay [8], in [15], in assay [10] and in [12] was “inactive” each time. Besides, the outcome (in assay [3]; with Aromatase (Homo sapiens); in assay [16]; in assay [9]; in assay [11]) was inactive.
For `Cc1ccc(N)cc1S(=O)(=O)O`, the Potency entry in [1], in [13], in [14], in [5], in [6] and in [7] was “inactive” throughout. The Potency entry in [8], in assay [15], in [10] and in [12] was “inactive” throughout. Moreover, the result (in [3]; in assay [17]; in [4]; in assay [18]; with Aromatase (Homo sapiens); in assay [16]) was inactive. Also, the compound was classed as inactive in [9], in [11] and in [19].
`C=CC(=O)CCCCC`: the Potency entry in assay [1], in assay [2], in assay [5], in assay [6], in assay [7] and in [8] was “inactive” each time. The Potency result in assay [15], in assay [10] and in [12] was “inactive” in each case. Further, the outcome (in assay [3]; with Aromatase (Homo sapiens); in assay [9]; in assay [11]; in assay [19]) was inactive.
As to `Cn1c(=O)c2c(ncn2CCO)n(C)c1=O`, the Potency result in [1], in assay [2], in assay [5], in assay [6], in assay [7] and in assay [8] was “inactive” in each case. Further, the Potency entry in [10] and in assay [12] was “inactive” throughout. Moreover, the result (in assay [3]; in assay [4]; with Aromatase (Homo sapiens); in assay [9]; in assay [11]) was inactive.
For `CC1=C(C(=O)O)N2C(=O)[C@@H](NC(=O)[C@H](N)c3ccccc3)[C@H]2SC1`, the Potency result in assay [1], in [13], in assay [14], in assay [5], in [6] and in [8] was “inactive” throughout. The Potency result in assay [15] and in assay [12] was “inactive” each time. Also, the compound was classed as inactive in [3], in assay [17], in assay [4], in [18], in assay [9] and in assay [11]. Further, the call in assay [19] was inactive.
With `CN(C)C(C)(C)CO`, the Potency entry in assay [1], in [13], in assay [5], in [6], in assay [7] and in [8] was “inactive” in each case. The Potency entry in [15], in assay [10] and in [12] was “inactive” throughout. Besides, the compound was called inactive (in [3]; in assay [17]; in [4]; in assay [18]; with Aromatase (Homo sapiens); in assay [9]). Moreover, the call in assay [11] and in assay [19] was inactive. The Potency in [14] is 77 µM (active).
For the compound `CCCCCC/C=C/C(=O)OC`, the Potency result in assay [1], in assay [2], in assay [5], in assay [6], in assay [7] and in [8] was “inactive” in each case. In addition, the Potency entry in assay [15], in assay [10] and in assay [12] was “inactive” throughout. Further, the result (in assay [3]; in [4]; with Aromatase (Homo sapiens); in [9]; in assay [11]; in assay [19]) was inactive.
On to `CC(C)OC(=O)CCC(=O)OC(C)C`, for which the Potency result in assay [1], in [2], in assay [5], in assay [6], in assay [7] and in assay [8] was “inactive” in each case. Further, the Potency result in assay [15] and in assay [12] was “inactive” each time. Moreover, the outcome (in assay [3]; in assay [4]; in the assay with Aromatase (Homo sapiens); in assay [9]; in [11]; in assay [19]) was inactive.
